This note sets out measurements from PubChem BioAssay AID743314 (Broad Institute, 2014).

Structures are written as SMILES. Potency and affinity values are given separately. Records with an inconclusive call do not appear. A call without a number means that no potency is given here. The source made the active and inactive calls.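 Rule for the calls: active = fitted half-maximal concentration no higher than twice the top tested dose, in every repeat run; inconclusive = repeat runs disagree, poor fit, or flat partial inhibition; inactive = the rest.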

For this assay, the target named is Endoplasmic reticulum aminopeptidase 1 (Homo sapiens) (UniProt Q9NZ08). Kind of assay: ERAP1 aminopeptidase inhibitors, dose response, biochemical, cherry-pick, set 2, plate reader (AID 743314). The conditions noted are these: Recombinant ERAP1, Leu-AMC fluorescence, 60 min; series mostly up to 11 µM.
Chain of Endoplasmic reticulum aminopeptidase 1 (Homo sapiens) (Q9NZ08 whole entry, looked up): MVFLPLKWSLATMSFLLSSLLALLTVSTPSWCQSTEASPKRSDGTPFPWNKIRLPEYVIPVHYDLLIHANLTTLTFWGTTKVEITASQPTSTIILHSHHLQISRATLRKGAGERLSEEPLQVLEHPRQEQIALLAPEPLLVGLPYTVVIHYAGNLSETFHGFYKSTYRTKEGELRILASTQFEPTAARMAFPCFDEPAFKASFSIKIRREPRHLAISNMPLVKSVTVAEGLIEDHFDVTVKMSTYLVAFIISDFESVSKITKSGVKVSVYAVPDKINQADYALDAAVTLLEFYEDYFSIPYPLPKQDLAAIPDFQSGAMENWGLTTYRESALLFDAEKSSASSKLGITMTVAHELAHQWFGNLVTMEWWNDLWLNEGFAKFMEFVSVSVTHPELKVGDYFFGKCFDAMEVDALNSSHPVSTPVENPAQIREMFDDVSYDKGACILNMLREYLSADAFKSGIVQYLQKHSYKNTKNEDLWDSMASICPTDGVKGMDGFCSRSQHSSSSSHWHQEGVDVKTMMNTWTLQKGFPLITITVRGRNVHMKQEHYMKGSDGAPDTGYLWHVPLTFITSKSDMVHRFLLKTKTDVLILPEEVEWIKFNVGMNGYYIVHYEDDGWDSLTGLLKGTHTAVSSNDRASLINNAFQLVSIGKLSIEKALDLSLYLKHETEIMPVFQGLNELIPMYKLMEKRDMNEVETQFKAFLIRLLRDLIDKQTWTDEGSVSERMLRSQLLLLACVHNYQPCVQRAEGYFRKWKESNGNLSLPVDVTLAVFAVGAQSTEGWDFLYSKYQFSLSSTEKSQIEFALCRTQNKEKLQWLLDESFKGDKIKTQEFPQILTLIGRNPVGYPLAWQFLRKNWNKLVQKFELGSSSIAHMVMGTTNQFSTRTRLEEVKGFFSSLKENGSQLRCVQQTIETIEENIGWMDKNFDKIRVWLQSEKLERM
Take `Cn1c(=O)[nH]c(=O)c2c1[nH]c(=S)n2Cc1ccccc1`: the result was inactive.

For the molecule `COc1ccc(CN(C)C[C@@H]2OCCCC[C@H](C)Oc3ccc(NS(=O)(=O)c4cccs4)cc3C(=O)N([C@H](C)CO)C[C@H]2C)cc1`, the outcome was inactive.

As to `CN(C(=O)CSc1nnc(C(F)(F)F)n1C)c1c(N)n(Cc2ccccc2)c(=O)[nH]c1=O`, the result was inactive.

With `CCc1ccccc1NC(=O)CCC(=O)N1CCN(C(C)=O)CC1`, the outcome was inactive.

Regarding `COc1ccc2c3c([nH]c2c1)[C@H](CO)N(S(=O)(=O)c1cn(C)cn1)CC31CCN(CC2CCCCC2)CC1`, the result was inactive.

For the molecule `COCc1cn(CC[C@@H]2CC[C@H](NC(=O)CCN3CCCCC3)[C@H](CO)O2)nn1`, the result was inactive.

As for `CCn1cnc2c1c(=O)n(CC(=O)NCC(F)(F)F)c(=O)n2Cc1ccccc1`, the result was inactive.

In the case of `Cc1ccc(OCC(=O)Nc2ccc(S(=O)(=O)N(C)C3CCN(C)CC3)cc2)c(C)c1`, the result was inactive.

With `C[C@@H]1CN([C@H](C)CO)C(=O)c2cc(NC(=O)C3CC3)ccc2O[C@H]1CN(C)Cc1ccncc1`, the activity change, negative = inhibition was 26.1% [at 2.6 µM] (inactive).

`COc1ccc2c3c([nH]c2c1)[C@@H](CO)N(C(C)=O)CC31CN(S(=O)(=O)c2cccs2)C1`: the result was inactive.

In the case of `COc1ccc(C(=O)NCc2nnc(SCC(=O)NC3CCCCC3)n2C)cc1`, the result was inactive.

For the molecule `CC(=O)N1CCCCN2[C@H](CO)[C@@H](c3ccc(-c4ccccc4)cc3)[C@H]2C1`, the outcome was inactive.

Consider `O=C(C[C@@H]1C=C[C@H](NC(=O)Nc2cccc(F)c2)[C@H](CO)O1)NCC1CCCCC1`, for which the outcome was inactive.

`COc1cccc(CN(C)Cc2cc(=O)oc3cc(O)c(Cl)cc23)c1`: the outcome was inactive.

Turning to `C[C@@H]1CN([C@H](C)CO)C(=O)Cc2cc(NC(=O)Nc3cccc4ccccc34)ccc2O[C@H]1CN(C)Cc1ccc(C(=O)O)cc1`, the result was inactive.

For `COc1ccc([N+](=O)[O-])cc1NS(=O)(=O)c1cccc(C(=O)O)c1`, the outcome was inactive.

`COc1ccc(S(=O)(=O)N(C)C[C@H]2Oc3ccc(N(C)C)cc3CC(=O)N([C@H](C)CO)C[C@H]2C)cc1`: the outcome was inactive.

As to `C[C@H]1CN([C@@H](C)CO)C(=O)Cc2cc(NC(=O)Nc3cccc4ccccc34)ccc2O[C@@H]1CN(C)Cc1ccc(C(=O)O)cc1`, the result was inactive.

Regarding `CCN(CC)C(=O)c1ncn(C)c1C(=O)N(CC)CC`, the outcome was inactive.

As to `Cc1cc(C)n2nc(C(=O)Nc3ccc(N4CCOCC4)cc3)nc2n1`, the outcome was inactive.

Take `CC(C)c1ccc(OC(=O)c2cccc(S(=O)(=O)N3CCN(C)CC3)c2)cc1`: the outcome was inactive.

Regarding `COc1ccc(CN(C)C[C@H]2Oc3ccc(NS(=O)(=O)c4ccc(C)cc4)cc3C(=O)N([C@@H](C)CO)C[C@@H]2C)cc1`, the result was inactive.

Turning to `COc1ccc2c3c(n(C)c2c1)[C@@H](CO)N(C)CC31CN(C(=O)c2cccnc2)C1`, the result was inactive.

As for `CCOc1ccccc1OCCCC(=O)Nc1ccc(S(=O)(=O)Nc2cc(C)nc(C)n2)cc1`, the outcome was inactive.

Consider `CCn1c(SCC(=O)NC2CCCCC2)nc2ccccc2c1=O`, for which the outcome was inactive.

For the molecule `COc1ccc(CN(C)C[C@@H]2Oc3ccc(NS(=O)(=O)c4ccc(C)cc4)cc3C(=O)N([C@@H](C)CO)C[C@@H]2C)cc1`, the result was inactive.

Regarding `CC(C)NC(=O)C1C(c2ccc(C(F)(F)F)cc2)=Nc2ccccc2N1C(=O)c1ccco1` (stereo not drawn), the result was inactive.

For `COc1ccccc1-c1cccc(-c2nc(C(=O)Nc3nccs3)cc3c2[C@@H](CCO)N(C(=O)CC2CC2)C3)c1`, the result was inactive.

In the case of `COCC(=O)N1CCC2(CC1)CN(Cc1ccccc1F)[C@H](CO)c1[nH]c3cc(OC)ccc3c12`, the outcome was inactive.

Consider `O=c1oc2cc(O)ccc2cc1-c1nc2ccccc2o1`, for which the outcome was inactive.

On to `Cc1noc(C)c1NC(=O)N(C)C[C@@H]1Oc2c(NC(=O)Nc3ccc(F)cc3)cccc2C(=O)N([C@@H](C)CO)C[C@H]1C`, for which the outcome was inactive.

Regarding `COCCN(CC(=O)Nc1cccc(C)c1C)C(=O)CN1C(=O)NC2(CCCCC2)C1=O`, the outcome was inactive.

Regarding `C=CCn1nnnc1SCC(=O)Nc1cccc(C(F)(F)F)c1`, the result was inactive.

On to `C[C@@H]1CN([C@H](C)CO)C(=O)c2cccc(NC(=O)Nc3ccc(C(F)(F)F)cc3)c2O[C@@H]1CN(C)C`, for which the outcome was inactive.

For the molecule `CCOc1ccccc1N1CCN(C(=O)C2=CC=CN3CCS(=O)(=O)N=C23)CC1`, the outcome was inactive.

In the case of `C[C@@H]1CCCCO[C@@H](CN(C)Cc2ccc(C(=O)O)cc2)[C@H](C)CN([C@@H](C)CO)C(=O)c2cc(NS(=O)(=O)c3ccc(Cl)cc3)ccc2O1`, the result was inactive.

For the molecule `CCOc1ccccc1-n1nnnc1SCC(=O)NC(=O)Cc1ccccc1`, the outcome was inactive.

On to `Cn1cnc(Sc2ncnc3nc[nH]c23)c1[N+](=O)[O-]`, for which the result was inactive.
